The list is not random: actives were taken first. Their share in the collection is about 1.4%.
PV pol inh: poliovirus RdRp elongation inhibitors, primary screen, biochemical, fluorescence polarization, total intensity; Genome polyprotein (Poliovirus type 1 (strain Mahoney)), P03300; poliovirus polymerase elongation; active compounds read low; % elongation, % (compound at 16.7 µg/mL); 150,000 compounds, 0.66% hits; AID 588519, 2011; in the data active = % elongation below about 90%
MenB inh: M. tuberculosis MenB inhibitors, primary screen, biochemical, absorbance. 100,000 compounds, 0.43% hits. inhibition, % (concentration not given with the values). MenB enzyme assay, absorbance read-out. AID 540299, 2011; in the data active = inhibition above about 21%, passing the limit was not always enough
Target sequence (P9WNP5 whole entry, looked up): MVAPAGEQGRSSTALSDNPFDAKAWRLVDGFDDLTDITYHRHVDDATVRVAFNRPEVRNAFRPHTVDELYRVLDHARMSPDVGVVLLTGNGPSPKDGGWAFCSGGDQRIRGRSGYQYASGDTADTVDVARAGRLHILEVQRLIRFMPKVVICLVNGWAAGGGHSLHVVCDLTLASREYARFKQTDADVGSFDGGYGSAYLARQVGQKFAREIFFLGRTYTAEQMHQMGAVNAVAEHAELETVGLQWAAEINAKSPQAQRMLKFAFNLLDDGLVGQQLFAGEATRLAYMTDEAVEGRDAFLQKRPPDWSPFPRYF
MbtI inh: MbtI salicylate synthase inhibitors, primary screen, biochemical, fluorescence intensity; P9WFX0; purified MbtI enzyme, fluorescence intensity read-out; inhibition, % (concentration not given with the values); 100,000 compounds, 0.89% hits; AID 493033, 2011; in the data active = inhibition mostly above about 56%, no sharp cut-off; inactive = mostly below about 77%
* marks the source's active call; other numbers are inactive results; i = inactive; nt = not tested or not shown.

SMILES	PV pol inh	MenB inh	MbtI inh
COc1ccc(OCCC(=O)Nc2ccc3[nH]c(=O)[nH]c3c2)cc1	120	-18	19
CC(=O)c1ccc(NC(=O)c2sc3nc4c(cc3c2N)N2CCC4CC2)cc1	102	nt	nt
O=C(OC1CCOC1=O)c1ccc2c(c1)S(=O)(=O)c1ccccc1C2=O (stereo not given)	96	-9	-9
Cc1c(C(=O)O)oc2ccc3c(c12)C(=O)CC1(CCCC1)O3	100	1	-15
CCN(CC)NC(=S)Nc1ccccc1	101	24	-1
C=CCn1c(C)cc(C(=O)CSc2nnc3ccccn23)c1C	103	nt	-2
O=C(Nc1ccccc1)Nc1nnc(C(F)(F)F)s1	110	-5	-10
CC(O)c1nc2cc3ccccc3cc2[nH]1 (stereo not given)	102	34*	89
COc1ccc(Cl)cc1NC(=O)CCn1c(=O)oc2ccccc21	104	nt	nt
Oc1ccc(NCc2ccccc2OCc2ccc(Cl)cc2)cc1	93	nt	nt
Cc1ccc(-c2csc(Nc3ccc(C(=O)O)cc3)n2)c(C)c1	90*	-20	nt
CC1CN(C)C(C)CC1OC(=O)c1ccccc1 (stereo not given)	101	-19	-4
CCOC(=O)c1c(CC(C#N)(c2ccccc2)c2ccccc2)oc2ccc(OC)cc12	106	-31	nt
CCOCCCN=C1SCC(CC)N1C(=O)c1ccc(C#N)cc1 (stereo not given)	89*	4	-8
O=C(NCc1ccccc1)C1CCC1	102	-3	nt
O=C(CSc1nc2ccccc2c(=O)n1C1CCCC1)Nc1cccnc1Cl	100	-20	4
Cc1nc(-c2ccccc2)sc1C(=O)NCc1ccco1	102	-6	-32
O=C(Cn1cnc2ccccc2c1=O)N1CCc2ccccc21	106	8	-30
NS(=O)(=O)c1ccc(NC(=O)CS)cc1	99	-94	76*
CC(C)(C)C1CCc2onc(C(=O)Nc3sc4c(c3C(N)=O)CCCC4)c2C1 (stereo not given)	79*	nt	nt
CCCc1nc(=S)c2ccccc2[nH]1	102	-26	92*
CCOC(=O)CC1Sc2ccccc2N=C1SCC(=O)Nc1ccc(Cl)cc1Cl (stereo not given)	110	-54	96*
O=S(=O)(c1cccs1)N1CCCN(S(=O)(=O)c2cccs2)CC1	102	26*	3
COc1cccc(NC(=O)C2CC3CCCN3C23C(=O)N(C)c2ccccc23)c1 (stereo not given)	101	-3	10
Nc1nc(N)c2[nH]c(-c3ccccc3)nc2n1	68*	-27	99
SMILES	PV pol inh	MenB inh	MbtI inh
COc1ccc(-c2nc(CSCC(=O)N(C)Cc3ccccc3)c(C)o2)cc1OC	103	-30	62
O=C(NN=C1C2CC3CC(C2)CC1C3)c1ccncc1	100	4	5
Clc1ccc(NCCC2=CCCCC2)nn1	100	34*	6
CCOC(=O)c1c(NC(=O)c2ccc(C)c(C)c2)sc2c1CCCCC2	100	nt	nt
CCOC(=O)C1=C(SCC)c2ccc(-c3ccccc3)n2C1=O	103	-11	nt
O=C(O)CCSC1CC(=O)N(c2ccc(F)cc2)C1=O (stereo not given)	100	4	-3
O=c1c2ccccc2[se]n1-c1ccccc1	99	5	103*
CCOC(=O)c1c(NC(=O)COc2cccc(C(F)(F)F)c2)sc2c1CCCCC2	90*	nt	nt
O=C(O)c1cc(-c2ccccc2)nc2ccccc12	102	1	nt
CC(NC(=O)c1cc(=O)[nH]c2ccc(S(=O)(=O)N3CCOCC3)cc12)C12CC3CC(CC(C3)C1)C2 (stereo not given)	-9.0*	-13	11
COc1ccc(CNCc2cccc(OC)c2)cc1	89*	0	5
O=C(O)CC(F)(F)CC(=O)O	97	-15	-6
O=C(CSC1CCCC1)c1ccccc1Br	100	nt	-3
CCN1CCCC1CNCc1ccccn1 (stereo not given)	102	-79	2
O=c1c(Cl)c(Cl)cnn1-c1ccccc1	nt	nt	-13
O=C1NC(=O)c2cc(Cl)c(Cl)cc21	103	-7	-2
CCOC(=O)c1ccc(/N=C/N(C)C)o1	104	-19	-5
CCOC(=O)c1c(CC(C)C)csc1NC(=O)Cc1ccccc1	103	nt	4
CC1(C)CC(=O)C(C2(O)C(=O)c3ccccc3C2=O)C(=O)C1	nt	nt	-12
CCOC(=O)c1c(-c2ccccc2)csc1NC(=O)c1cc(-c2ccc(F)cc2)on1	89*	nt	nt
N#Cc1ccc(C(=O)N2CCCSC2=NCCc2ccccc2)cc1	99	6	3
Cc1cc(C)n(-c2ccc(C(=O)NCCSCc3ccco3)cc2)n1	101	-10	4
CC(=O)N1CCN(C(=S)c2ccc(-c3ccc(C)cc3)o2)CC1	96	2	80
Cc1oc2ncn(C)c(=O)c2c1C(=O)Nc1ccccc1	104	-32	0
N#CC(C#N)=Cc1cc2c(cc1Br)OCO2	70*	-43	86
Fc1cccc(Nc2nc(Cl)nc(Cl)n2)c1	98	48*	2
Cc1c(C(=O)OCC(=O)Nc2ccc(SC(F)F)cc2)oc2ccc(Br)cc12	100	3	4

Screening data deposited in PubChem BioAssay by ICCB-Longwood Screening Facility, Harvard Medical School.
